Among the test systems are HCT-15 colon; HT29 colon; SNB-75 CNS; SNB-19 CNS; U251 CNS; PC-3 prostate; SK-MEL-5 melanoma; UACC-62 melanoma; LOX IMVI melanoma; SK-MEL-28 melanoma.
Assay in all cases: NCI-60 one-dose screen, 48 h (100 = growth as untreated, 0 = no growth, -100 = all killed)
Common to all, as to details: 10 µM

The panel holds about 83,000 compounds, 20% with a hit somewhere; the sample as a whole holds those more often.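 Each cell line was grown in a 96-well plate and treated with one concentration of compound for 48 hours. Values below 10 were considered active.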 Unmarked numbers belong to inactive results. Activity calls are given as the source filed them.

Take `C/C(=N\NC(N)=S)C(C)(C)O`: the growth is 101% in the assay with HCT-15 colon; 61% in the assay with HT29 colon; 91.2% with SNB-75 CNS; 106% with SNB-19 CNS; 88.1% with U251 CNS; 90.1% in the assay on PC-3 prostate. In addition, the growth is 101% in the assay on SK-MEL-5 melanoma, 103% in the assay with UACC-62 melanoma, 95.1% with LOX IMVI melanoma and 98.5% in the assay with SK-MEL-28 melanoma.
Regarding `COc1cc(CSc2nc3ccc(C)cc3c(=O)n2Cc2ccccc2)cc(OC)c1OC`, the growth with HCT-15 colon is 29.2%; with HT29 colon, 10.5%; in the assay with SNB-75 CNS, -4.08% (active); in the assay on SNB-19 CNS, 58.1%; in the assay with U251 CNS, 33.1%; with PC-3 prostate it was 45.9%. For the same molecule, the growth was 17.8% in the assay with SK-MEL-5 melanoma, 21.4% with UACC-62 melanoma, 39.8% with LOX IMVI melanoma and 52% with SK-MEL-28 melanoma.
Turning to `CCCCCCCCCCCCCCCCCBr`, the growth with HCT-15 colon was 102%; in the assay with HT29 colon it was 97.5%; in the assay on SNB-75 CNS, 84.3%; in the assay with SNB-19 CNS it was 95.9%; in the assay with U251 CNS, 103%; in the assay on PC-3 prostate, 92.6%. Moreover, the growth in the assay on SK-MEL-5 melanoma was 98.9%; with UACC-62 melanoma, 104%; in the assay on LOX IMVI melanoma it was 101%; with SK-MEL-28 melanoma, 108%.
On to `COc1ccc(/C(=C/c2cc(OC)c(OC)cc2[N+](=O)[O-])C(=O)O)cc1`, for which the growth in the assay with HCT-15 colon is 107%; in the assay on HT29 colon, 109%; in the assay on SNB-75 CNS it was 93.8%; with SNB-19 CNS, 106%; in the assay on U251 CNS, 107%; with PC-3 prostate, 99.2%. The growth in the assay on SK-MEL-5 melanoma was 110%; in the assay on UACC-62 melanoma, 106%; in the assay on LOX IMVI melanoma, 97.1%; in the assay on SK-MEL-28 melanoma, 116%.
For the molecule `O=C(NC1CCCC1)c1ccc(N2CCC(NCc3cccc(C(F)(F)F)c3)CC2)cc1`, the growth in the assay with HCT-15 colon was 77.8%; with HT29 colon, 36.7%; in the assay with SNB-75 CNS it was 85.3%; in the assay on SNB-19 CNS, 105%; in the assay on U251 CNS, 82.9%; in the assay with PC-3 prostate, 83.3%. Also, the growth was 79.5% in the assay with SK-MEL-5 melanoma, 104% in the assay with UACC-62 melanoma, 89.7% in the assay with LOX IMVI melanoma and 108% with SK-MEL-28 melanoma.
For the molecule `CN1CCN(c2nc(-c3cccnc3)nc3sc4c(c23)CCCCCC4)CC1`, the growth was 93.2% in the assay on HCT-15 colon; 91.3% in the assay on HT29 colon; 67.4% in the assay with SNB-75 CNS; 101% in the assay on SNB-19 CNS; 72.3% with U251 CNS; 66.7% in the assay with PC-3 prostate. In addition, the growth in the assay with SK-MEL-5 melanoma was 87.9%; in the assay on UACC-62 melanoma it was 103%; with LOX IMVI melanoma it was 78.6%; in the assay on SK-MEL-28 melanoma it was 99.7%.
Consider `O=NN(CCCl)C(=O)Nc1ccc(NC(=O)N(CCCl)N=O)cc1`, for which the growth in the assay on HCT-15 colon was 94.5%; with HT29 colon, 115%; with SNB-75 CNS, 64%; in the assay with SNB-19 CNS, 68.6%; with U251 CNS it was 55.7%; in the assay with PC-3 prostate it was 86.5%. Besides, the growth in the assay on SK-MEL-5 melanoma is 97.1%; with UACC-62 melanoma it was 63.9%; in the assay on LOX IMVI melanoma it was 58.5%; in the assay on SK-MEL-28 melanoma, 98.8%.
Turning to `Nc1ncc(-c2ccc(C(F)(F)F)cc2)c(NC2CCCCCC2)n1`, the growth in the assay with HCT-15 colon is 73.7%; with HT29 colon, 31.5%; in the assay with SNB-75 CNS, 57.8%; in the assay on SNB-19 CNS, 49.9%; in the assay with U251 CNS it was 22.5%; with PC-3 prostate, 12%. In addition, the growth with SK-MEL-5 melanoma was 3.53% (active); with UACC-62 melanoma it was 0.46% (active); in the assay on LOX IMVI melanoma it was 48%; with SK-MEL-28 melanoma, 33.7%.
Turning to `CCNC1(NC#N)CCCCC1`, the growth with HCT-15 colon is 98.8%; with HT29 colon, 123%; with SNB-75 CNS it was 91.2%; in the assay with SNB-19 CNS, 110%; with U251 CNS, 98.9%; in the assay with PC-3 prostate, 95%. In addition, the growth was 96.8% with SK-MEL-5 melanoma, 105% with UACC-62 melanoma, 104% in the assay with LOX IMVI melanoma and 103% in the assay with SK-MEL-28 melanoma.
For `CC(C)c1[nH]nc2c(NCc3ccc(-c4ccccn4)cc3)nc(SCCN(C)C)nc12`, the growth in the assay on HCT-15 colon was 6.46% (active); with HT29 colon, -15.7% (active); with SNB-75 CNS, -55.9% (active); in the assay with SNB-19 CNS, 13.7%; with U251 CNS, 7.48% (active); in the assay with PC-3 prostate, 2.89% (active). Also, the growth with SK-MEL-5 melanoma is 1.36% (active); with UACC-62 melanoma it was -37.2% (active); in the assay with LOX IMVI melanoma, -7.56% (active); in the assay on SK-MEL-28 melanoma, 5.17% (active).
Take `C=C[C@]1(C)C=C2C(=O)[C@@]3(O)OC(=O)[C@@]4(CCCC(C)(C)[C@H]34)[C@@]2(O)CC1`: the growth is -30.5% (active) in the assay with HCT-15 colon; -2.72% (active) in the assay with HT29 colon; -78.8% (active) in the assay with SNB-75 CNS; 26.5% in the assay with SNB-19 CNS; -94% (active) in the assay on U251 CNS; -74.7% (active) with PC-3 prostate. For the same molecule, the growth in the assay with SK-MEL-5 melanoma was -99.1% (active); with UACC-62 melanoma it was -87.2% (active); in the assay with LOX IMVI melanoma, -96.7% (active); with SK-MEL-28 melanoma, -98.8% (active).
As to `COc1ccc(C(=O)n2nc(CC(=O)NCc3ccccc3)nc2N)cc1`, the growth in the assay on HCT-15 colon was 107%; in the assay with HT29 colon, 108%; with SNB-75 CNS it was 92.9%; in the assay on SNB-19 CNS, 97.3%; in the assay with U251 CNS, 105%; in the assay with PC-3 prostate it was 101%. The growth was 111% in the assay with SK-MEL-5 melanoma, 93% in the assay on UACC-62 melanoma, 101% with LOX IMVI melanoma and 108% in the assay with SK-MEL-28 melanoma.
In the case of `Cc1ccc(NC(=O)/C=N/O)cc1C`, the growth with HCT-15 colon is 98.1%; with HT29 colon it was 102%; in the assay with SNB-75 CNS, 84.4%; in the assay with SNB-19 CNS, 102%; in the assay with U251 CNS, 89.8%; in the assay on PC-3 prostate it was 86.5%. The growth in the assay with SK-MEL-5 melanoma was 97.6%; with UACC-62 melanoma, 95.4%; in the assay with LOX IMVI melanoma, 101%; in the assay with SK-MEL-28 melanoma it was 104%.
On to `CC1(C)Cc2c(cn(Cc3ccccc3)c2-c2ccccc2)-c2oncc21`, for which the growth with HCT-15 colon is 101%; in the assay with HT29 colon it was 79.6%; in the assay with SNB-75 CNS, 103%; in the assay with SNB-19 CNS, 110%; in the assay with U251 CNS it was 88.9%; in the assay on PC-3 prostate, 86.2%. Moreover, the growth in the assay with SK-MEL-5 melanoma was 83.5%; in the assay with UACC-62 melanoma, 86.7%; in the assay on LOX IMVI melanoma it was 90.2%; in the assay with SK-MEL-28 melanoma, 112%.

These data come from PubChem BioAssay (NCI).
